Source: PubChem BioAssay
Sampled rows, rich in hits. Any-hit rate of the full collection: about 3.7%.
HTT aggregate: mutant huntingtin aggregation inhibition; PC12 HttQ103-GFP aggregates, Acumen cytometry, 40 h; Potency, µM (doses to about 46.1 µM), without a hit: at the top dose activity change, negative = inhibition, usual class: inhibitors; 220,000 tested, 1.1% active; AID 1688; note: % is set by controls: 0 for no effect and ±100 for the full control effect; nearly all actives have a fitted effect of over 60% in size
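Multiplexed with ATP-based cell death, this channel scores GFP aggregates in PC12 cells expressing inducible HTTex1-Q103-GFP. Induction used 100 nM tebufenozide; compounds were tested in concentration series.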
Tau fluor counter: counter-screen for tau fibril formation inhibitors; AID 1463; tau K18 P301L Alexa594 fluorescence, heparin fibrillization; 280,000 tested, 0.93% active; Potency, µM (highest dose often 57.7 µM), inactives show top-dose activity change, negative = decrease; note: % is set by controls: 0 for no effect and ±100 for the full control effect; nearly all actives have a fitted effect of over 55% in size
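Human tau K18 P301L (15 uM unlabeled, 0.24 uM Alexa 594-labeled) in 100 mM sodium acetate pH 7 with 20 uM heparin, 6 hr at 37 C. ThT 30 uM added, 1 hr ambient; Alexa 594 FP and total fluorescence read at 555/632 nm.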
HTT cytoprotect: protects HTT-Q103 PC12 cells, measured by ATP; PC12 HTT-Q103 induced, cytoprotection, ATP luminescence, 40 h; Potency, µM (series often up to 56.4 µM), for the others: cytoprotection (ATP increase), hits mostly activators; 230,000 tested, 0.14% active; AID 1471; note: % of control where 0% means no effect; nearly all actives have a fitted effect of over 45% in size
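Stable PC12 Q103-GFP cells in serum-supplemented, phenol red-free DMEM; induction by tebufenozide at 100 nM final; compound dose series; cell viability quantified luminescently from ATP.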
Tau fibril ThT: tau fibrillization inhibition (ThT binding). P10636. recombinant tau K18 P301L, heparin-induced fibrillization, ThT fluorescence. Potency, µM (series often up to 57.4 µM), without a hit: at the highest dose activity, negative = inhibition, actives largely listed as inhibitors. 270,000 tested, 2.1% active; note: % is set by controls: 0 for no effect and ±100 for the full control effect; nearly all actives have a fitted effect of over 55% in size
Target sequence (P10636 561-689 P618L limits assumed): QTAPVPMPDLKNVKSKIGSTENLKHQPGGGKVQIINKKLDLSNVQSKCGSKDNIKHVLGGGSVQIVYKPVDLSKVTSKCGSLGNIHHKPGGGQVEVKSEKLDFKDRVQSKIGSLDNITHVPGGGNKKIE
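Using a mix of unlabeled (15 uM) and Alexa 594-labeled (0.24 uM) tau K18 P301L, heparin-triggered fibrillization over 6 hr at 37 C was scored by ThT fluorescence.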
Tau FP inhib: inhibitors of human tau fibril formation. AID 1468. Potency, µM (highest dose often 57.7 µM), inactives show top-dose activity, negative = inhibition, actives largely listed as inhibitors. K18 P301L tau heparin fibrillization, Alexa594 FP, 6 h. P10636. 280,000 tested, 0.39% active; note: % is set by controls: 0 for no effect and ±100 for the full control effect; nearly all actives have a fitted effect of over 55% in size
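K18 P301L tau (15 uM unlabeled/0.24 uM Alexa 594-labeled, final) + compound + heparin 20 uM final; 100 mM NaOAc pH 7; 6 hr 37 C; ThT 30 uM final added, 1 hr RT; FP ex 555/em 632 nm.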
* = called active by the depositor; u = inconclusive; x = no result shown; [ ] = dose if it differs, or a comment. Calls come from the whole dose curve; as a rule, active = well fitted curve in the direction sought with a large enough effect; inconclusive = small, poorly fitted or top-dose-only effect, or another doubt; inactive = no such curve, though single readings can be large; an effect the other way counts as inactive or inconclusive. Potency is the fitted concentration of half-maximal effect.

SMILES	HTT aggregate	Tau fluor counter	HTT cytoprotect	Tau fibril ThT	Tau FP inhib
COc1cccc2[nH]c3c(N4CCC5(CC4)OCCO5)ncnc3c12	-2%[9.22 µM]	-15%	29%[10 µM]	u	1%
O=[N+]([O-])c1cccc(-c2nc(-c3cccs3)c(-c3cccs3)[nH]2)c1	u	11µM*[quencher]	-64%	u	6%
Oc1cc(O)cc(/C=C/c2ccc(O)c(O)c2)c1	x	11µM*[quencher]	-290%	7.1µM*	8%
C/C=C\C=C/C(=O)Nc1cccc(C2=NOC3(C2)C[C@@H](C(N)=O)N(C(=O)/C=C/C=C\C)C3)c1 (stereo not given in full)	-25%[9.22 µM]	-9%	-8%[10 µM]	25µM*	u
CC1=[N+](C)c2c(ccc3cccnc23)C1(C)C	-44%[9.22 µM]	7.1µM*[fluorescent]	-67%[10 µM]	7.1µM*	u
CO[C@@H]1COC(=O)[C@@H](CCSC)NC(=O)C/C=C\[C@@H](C)COC(=O)[C@H](C)NC(=O)C/C=C\[C@H]1C	x	-25%[11.6 µM]	-22%[10 µM]	-16%[11.5 µM]	u
CCOC(=O)c1ccc(N/C=C/C(=O)C(C)(C)C)cc1	-2%[9.22 µM]	-7%	-13%[10 µM]	u	6%
COC(=O)c1ccc(Cl)cc1NC(=O)N1CC=C(c2c[nH]c3ccccc23)CC1	x	11µM*[quencher]	x	u	0%
N/C(=N\N=C\c1ccc(Cl)cc1)N/N=C/c1ccc(Cl)cc1	-16%	x	-71%	x	x
CN(C)S(=O)(=O)c1cccc(NC(=O)COC(=O)c2ccc(Br)o2)c1	4%	-11%	-8%	-8%	-5%
CCCN1/C(=C2/SC(=S)N(CC)C2=O)C=Cc2ccccc21	-20%	u	-9%	u	4%
C[C@@H](N=C(N)N)C(=O)O	x	x	2%[10 µM]	x	x
Cc1ccc(N=Nc2c(N)[nH]n3c(=O)c4c(nc23)CCCC4)cc1	-19%	-13%	-3%	1.4µM*	2%
CCCCCCn1c(CNC(=O)c2ccccc2)nc2ccccc21	x	-17%	x	-18%	-5%
NS(=O)(=O)c1ccc(Nc2ccc3nonc3c2[N+](=O)[O-])cc1	-11%	-8%	-9%	u	-6%
CC1(C)Cc2c(sc3c2c(N)nc(=S)n3Cc2ccccc2)CO1	-7%	-10%	-3%	-7%	-6%
Cc1ccc(OCC(=O)Nc2nonc2-c2ccc(C)c(C)c2)cc1C	x	6%	x	9%	2%
COc1ccc2oc(=O)c(-c3csc(Nc4cccc(O)c4)n3)cc2c1	u	6.3µM*[quencher]	6%[10 µM]	13µM*	-4%
NC(=O)C1=CN([C@@H]2O[C@@H](COP(=O)(O)OP(=O)(O)OC[C@@H]3O[C@H](n4cnc5c(N)ncnc54)[C@@H](OP(=O)(O)O)[C@@H]3O)[C@H](O)[C@@H]2O)C=CC1	x	x	-16%[1.9 µM]	x	x
CN(C)C(=O)/N=N/C(=O)N(C)C	x	-19%	x	7.9µM*	14µM*
Cc1cc(N=Nc2ccccc2)c(NCC(O)C(O)C(O)CO)cc1C (stereo not given)	11%	u	-40%	14µM*	16%
N[C@@H](C(=O)O)[C@H](O)C(=O)O	x	x	24%[1.9 µM]	x	x
Cc1ccc(CNc2ccc3cc(S(=O)(=O)N4CCCCC4)ccc3n2)cc1	x	u	x	5%	-12%
COc1cc2cc3c(N)c(C(=O)NCc4ccco4)sc3nc2cc1OC	32%	u	-10%[10 µM]	14µM*	-5%
O=C1CCC[C@@H]2CC(NCc3ccc(Cl)c(Cl)c3)C[C@@H]3CCN1[C@H]23 (stereo not given in full)	x	-9%[81.3 µM]	-16%	-9%[81.4 µM]	0%[81.3 µM]
SMILES	HTT aggregate	Tau fluor counter	HTT cytoprotect	Tau fibril ThT	Tau FP inhib
Cc1ccc(OCCn2cc(/C=N/NC(=O)c3ccncc3)c3ccccc32)cc1	3%	13µM*[quencher]	4%[10 µM]	-8%	5%
O=C(O)CCCN1C(=O)/C(=C/C=C/c2ccco2)SC1=S	14%[9.22 µM]	1%	-14%[10 µM]	3.2µM*	u
O=C1C(Cl)=C(Nc2cccc(O)c2)C(=O)N1Cc1ccccc1	-28%	u	x	14µM*	-6%
O=C1C2=CC[C@@H]3C(=O)N(c4ccc(F)cc4F)C(=O)[C@H]3[C@H]2[C@H](O)[C@H]2O[C@H]12	x	-19%[11.6 µM]	3.2µM*	4.5µM*	u
Cc1[nH]c2ccc(C(=O)NCCCN3CCCCC3)cc2c1C	x	-4%	x	1%	0%
COc1cc(C/C=C\c2ccccc2)c(OC)cc1O	x	u	-193%	20µM*	u
Cc1ccc2nc(Nc3ccc4[nH]c(=O)[nH]c4c3)c(-n3nc(C)cc3C)nc2c1	-12%	11µM*[quencher]	25%[10 µM]	u	15%
COc1ccccc1NCC(O)Cn1c2ccccc2c2ccccc21 (stereo not given)	-31%	10µM*[quencher]	-66%	u	u
Cc1[nH][nH]c(=O)c1C(c1ccc(-c2ccc(Cl)c(C(=O)O)c2)o1)c1c(C)[nH][nH]c1=O	17%	-16%	-56%	10µM*	u
COc1ccc(C(=O)Nc2ccccc2)cc1S(=O)(=O)Nc1ccc(Br)cc1	x	-30%	x	11%	u
COc1ccccc1-c1nnc(Sc2nc([N+](=O)[O-])nn2C)o1	x	-11%	18µM*	u	-4%
CC(=O)c1sc(Nc2nc3cc4c(cc3s2)OCO4)nc1C	-11%	u	-25%	3.2µM*	0%
CCSc1ccc2cc(OC)ccc2[n+]1CC	8.9µM*	-18%	-50%	u	2%
Cc1cccc(NC(=O)CSc2nc3ccc(NC(=O)c4cccs4)cc3s2)c1	x	u	x	5%	u
Nc1cc(C(=O)O)[nH]c(=O)n1	x	x	-5%[10 µM]	x	x
COc1ccc(C2C(C(C)=O)=C(C)N=c3s/c(=C\c4ccco4)c(=O)n32)c(OC)c1 (stereo not given)	9%	u	18%	13µM*	-6%
O=C(O)c1c(Cl)c(Cl)c(Cl)c(Cl)c1C(=O)Nc1ccc2cn[nH]c2c1	x	x	-11%[10 µM]	x	x
NC(=S)Nc1ccc2cn[nH]c2c1	11%	-1%	1%	4%	-1%
Cc1ccc(-n2nc(C(=O)N(C)c3ccccc3Cl)c3c4ccccc4n(C)c3c2=O)cc1	x	-14%	x	-4%	u
Cc1ccc(CNC(=O)CCN2C(=O)C(C)Oc3ccc(C)cc32)cc1 (stereo not given)	x	-18%	x	-14%	5%
COc1ccccc1CNC(=O)CCC1N=C2c3ccccc3N=C(SCC(N)=O)N2C1=O (stereo not given)	x	-7%	x	-3%	-6%
Cc1[nH]c2ccccc2c1C(=O)COC(=O)c1ccc([N+](=O)[O-])s1	-7%	11µM*[quencher]	-43%	7.1µM*	-2%
O=C(NNC(=S)NC(=O)C12CC3CC(CC(C3)C1)C2)c1ccncc1	3.2µM*	-5%	3%[10 µM]	-5%	1%
Cc1ccc(CNc2oc(C)nc2C#N)cc1	-1%	11µM*[quencher]	-26%	u	u
CC(=O)Nc1c(C)nn(-c2ccccc2)c1N1CCC(C(=O)Nc2cccc(C(F)(F)F)c2)CC1	x	-23%	x	-3%	-1%
CCOC(=O)c1[nH]c2c(c1Cc1ccccc1)C(=O)CC(c1ccccc1)C2 (stereo not given)	x	-28%	x	-6%	-12%
N#Cc1ccc(CN2CCCC3(CCN(C(=O)c4cnccn4)CC3)C2)cc1	x	x	14%	x	x
O=C(COCc1cc(-c2cccs2)on1)Nc1cccc(Cl)c1Cl	x	u	x	u	-5%
